High-throughput results: PubChem, Broad Institute
aSyn UTR inh: 5' untranslated region of α-synuclein, MLPCN primary screen | alpha-synuclein 5'UTR reporter, inhibitor activity | inhibition, % (tested at 7.5 µM) | 300,000 compounds, 0.82% hits | AID 1813; in the data active = inhibition above about 60%; inconclusive = no clear call, values can overlap the other calls;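 also: H4 neuroglioblastoma cells stably carrying SNCA 5'UTR luciferase fusion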
MITF TRPM1 inh: inhibitors of MITF-driven TRPM1 promoter in melanoma cells | SK-MEL-5 TRPM1 promoter luciferase, 24 h | 330,000 compounds, 0.83% hits | inhibition, % at 12.5 µM;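 active = mean inhibition across replicates of 60% or more, whatever share of single replicates reaches that level; inconclusive = some that reach 60%, reason not given; inactive = mean inhibition across replicates below 60%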
Shn3 inh set2: reduces Shn3 3'UTR luciferase signal in osteoblasts; 360,000 compounds, 0.52% hits; inhibition, % at 12.5 µM; AID 588674; Clone20 osteoblast Shn3 3'UTR firefly luciferase, 24 h;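 active = mean inhibition of at least 75% with every replicate also reaching 75%; inconclusive = mean inhibition at least 75% but some replicate below; inactive = mean inhibition below 75%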
PAX8 reporter: PAX8 transcriptional activity inhibition. RMG-I TPO-luciferase reporter, SteadyGlo, 24 h. inhibition, % at 12.6 µM. 360,000 compounds, 1.2% hits;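 active = mean replicate inhibition at least 60% with every replicate also reaching 60%; inconclusive = only one of the two criteria is met; inactive = mean below 60% and not all replicates reaching 60%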;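 also: luciferase light reporting Pax8 driven TPO promoter activity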
LMP1 NFkB inh: Epstein-Barr LMP1 NF-kappaB reporter inhibition | LMP1-induced NF-kappaB luciferase reporter cells, luminescence | inhibition, % at 12.5 µM | 350,000 compounds, 0.69% hits | AID 504558; in the data active = inhibition above about 41%; inconclusive = no clear call, values can overlap the other calls
Of the large screens only hits and unclear results are named; the others gave an inactive call; ! = not active in a repeat. A selection: hits, their analogues and other compounds. The true share with any hit is near 2.1%.

CCCN(C)C[C@@H]1OCCCC[C@H](C)Oc2ccc(NC(=O)CCCN(C)C)cc2C(=O)N([C@H](C)CO)C[C@@H]1C	none (no result: aSyn UTR inh, MITF TRPM1 inh, Shn3 inh set2, LMP1 NFkB inh)
COCCn1c(=S)[nH]c2cc(C(=O)NC3CCCCC3C)ccc2c1=O (configuration not stated)	none (no result: aSyn UTR inh, MITF TRPM1 inh)
Cc1cc(C(=O)COC(=O)c2cccn2C)c(C)n1Cc1ccco1	aSyn UTR inh 77
Cc1nc(Nc2nc(CSc3nc4ccccc4[nH]3)cc(=O)[nH]2)nc2ccccc12	PAX8 reporter 102
CCCCCC(=O)N/N=C(\C)c1ccc(N2CCCCC2)cc1	PAX8 reporter 126.1
CCCc1ccc(C(O)c2ncc(-c3ccccc3C)[nH]2)cc1 (configuration not stated)	none (no result: aSyn UTR inh, MITF TRPM1 inh, LMP1 NFkB inh)
O=C(Nc1ccc(OCC(F)(F)C(F)F)c(C(F)(F)F)c1)c1ccc(Cl)cc1	MITF TRPM1 inh 68 (no result: PAX8 reporter)
Cc1ccc(S(=O)(=O)N2CCCCC2)cc1NC(=O)CNc1ccccc1N1CCCC1=O	LMP1 NFkB inh 41.7 (no result: aSyn UTR inh)
CS(=O)(=O)c1ccc2nc(NC(=O)CCS(=O)(=O)c3ccccc3)sc2c1	none
CNCCNC[C@H](Cc1cccc2ccccc12)NCCc1ccccc1	none (no result: aSyn UTR inh)
CCN1CCN(Cc2ccc(NC(=O)c3ccc(C)c(NC(=O)c4cc(-c5ccc(Br)cc5)n[nH]4)c3)cc2C(F)(F)F)CC1	LMP1 NFkB inh 44
N#C[C@H]1[C@@H](c2ccc(C#CC3CCCCC3)cc2)[C@@H](CO)N1S(=O)(=O)c1ccccc1	PAX8 reporter 79 (no result: aSyn UTR inh, MITF TRPM1 inh, Shn3 inh set2, LMP1 NFkB inh)
COc1ccccc1/C=C/CN1CCC(n2nccc2NC(=O)CCc2ccccc2)CC1	Shn3 inh set2 86.3
O=C(NCc1ccccc1)[C@H]1CCCN1C(=O)[C@H]1CCCN1C(=O)c1cccc(Cl)c1	none (no result: aSyn UTR inh, MITF TRPM1 inh, Shn3 inh set2, LMP1 NFkB inh)
Cc1nn(-c2ccccc2)c(C)c1/C=N/n1c(-c2ccccc2Br)n[nH]c1=S	none
O=c1c2ccccc2nc(/C=C/c2ccc([N+](=O)[O-])o2)n1CCCO	MITF TRPM1 inh 97.8, Shn3 inh set2 96.5, LMP1 NFkB inh 84.3 (no result: PAX8 reporter)
O=C(CNC(=O)C(c1ccccc1)c1ccccc1)N/N=C/c1cccnc1	none
CCN(CC)c1ccc(C(=C2C=CC(=[N+](CC)CC)C=C2)c2ccccc2)cc1	MITF TRPM1 inh 109, Shn3 inh set2 97, PAX8 reporter 113, LMP1 NFkB inh 95 (no result: aSyn UTR inh)
O=C(N/N=C\c1ccc(OCC(=O)N2CCCC2)cc1)C(=O)Nc1ccccc1F	none
Cc1cc2c(c(/C=C/C(=O)c3ccccc3)c1)OC1(C=C2)Oc2ccccc2C(=O)N1C (configuration not stated)	Shn3 inh set2 93
CCOC(=O)/C=C/C(=O)Nc1ccc(S(=O)(=O)Nc2c(C)cc(C)cc2C)cc1	none
Cc1ccc2sc(N(CCCN(C)C)C(=O)c3ccc(S(=O)(=O)N4CCc5ccccc5C4)cc3)nc2c1C	MITF TRPM1 inh 64.6
COc1ccc(N2CCCn3c2nc2c3c(=O)n(CCN3CCOCC3)c(=O)n2C)cc1	none (no result: PAX8 reporter)
COCC(=O)N(C)C[C@@H]1Oc2cc(C#CCC3CCCC3)ccc2S(=O)(=O)N([C@H](C)CO)C[C@H]1C	none (no result: aSyn UTR inh, MITF TRPM1 inh, Shn3 inh set2, LMP1 NFkB inh)
O=C(c1noc2c1CSc1ccccc1-2)N1CCN(c2ccc(Cl)cc2)CC1	LMP1 NFkB inh 68
O=c1c2c(nc3c(-c4ccccc4)c[nH]n13)CCC2	none (no result: PAX8 reporter)
CSc1ccc(/C=N/Nc2cccc(C(=O)O)c2)cc1	MITF TRPM1 inh 79.2, LMP1 NFkB inh 55.9 (no result: aSyn UTR inh, PAX8 reporter)
COc1ccc(CN(CCN(C)C)c2ccccn2)cc1	PAX8 reporter 82.8!
Cc1ccc(N2C(=O)N(CC(=O)N(C)Cc3ccccc3)C(=O)C2C)cc1 (configuration not stated)	none (no result: PAX8 reporter)
COc1ccc(-n2nc([N+](=O)[O-])c(=NCCc3ccccc3)n2O)cc1	PAX8 reporter 94
CCOc1ccc(OCc2cccc(C(=O)N3CCCC3)c2)cc1	LMP1 NFkB inh 54 (no result: PAX8 reporter)
CCCCCCCCCCCCCCCC[N+](C)(C)CCN(Cc1ccc(OC)cc1)c1ncccn1	MITF TRPM1 inh 103.0 (no result: aSyn UTR inh, PAX8 reporter)
Cc1ccccc1-c1ccc2c(c1)O[C@@H](CN(C)C(=O)Nc1ccc(C(F)(F)F)cc1)[C@@H](C)CN([C@@H](C)CO)S2(=O)=O	none (no result: aSyn UTR inh, MITF TRPM1 inh, Shn3 inh set2, LMP1 NFkB inh)
Cc1ccc(NC(=O)c2ccc(Cl)c(S(=O)(=O)N3CCc4ccccc43)c2)nc1	none (no result: aSyn UTR inh)
O=S(=O)(O)c1cccc2c(N=Nc3ccc(O)c4ncccc34)cccc12	none (no result: PAX8 reporter)
COc1cccc(C#Cc2ccc([C@@H]3[C@@H](CO)N(C(=O)C4CCCCC4)[C@H]3C#N)cc2)c1	PAX8 reporter 69.6 (no result: aSyn UTR inh, MITF TRPM1 inh, Shn3 inh set2, LMP1 NFkB inh)
COc1ccc(-c2csc(NC(=O)c3ccc(S(=O)(=O)N4CCc5ccccc5C4)cc3)n2)cc1	none
CCSC1=C(C#N)C(c2ccc(C)o2)CC(=O)N1 (configuration not stated)	LMP1 NFkB inh 48.7
COc1ccc(NC(=O)COC(=O)/C=C/c2ccc(OC)c(S(=O)(=O)N3CCOCC3)c2)cc1	LMP1 NFkB inh 53.7 (no result: PAX8 reporter)
c1ccc(-c2nc(NCc3ccco3)c3ccccc3n2)nc1	LMP1 NFkB inh 63.3 (no result: PAX8 reporter)
CC(=O)OC1CCC2(C)C(CCC3C4CC=C(C(C)=O)C4(C)OC(=O)CC32)C1 (configuration not stated)	Shn3 inh set2 inconclusive, PAX8 reporter 100, LMP1 NFkB inh 79 (no result: aSyn UTR inh, MITF TRPM1 inh)
CO[C@@H]1CN(C)C(=O)c2ccc(NC(=O)Nc3ccccc3F)cc2OC[C@@H](C)N(Cc2ccccc2F)C[C@H]1C	PAX8 reporter 70.7 (no result: aSyn UTR inh, MITF TRPM1 inh, Shn3 inh set2, LMP1 NFkB inh)
C[C@@H]1CN([C@@H](C)CO)C(=O)Cc2cc(NC(=O)C3CC3)ccc2O[C@H]1CN(C)Cc1ccc(-c2ccccc2)cc1	PAX8 reporter 90.5 (no result: aSyn UTR inh, MITF TRPM1 inh, Shn3 inh set2, LMP1 NFkB inh)
CC(C)=NNc1ncnc2nc[nH]c12	PAX8 reporter 70 (no result: aSyn UTR inh)
CN(CC(=O)Nc1ccc(F)c(F)c1F)C(=O)c1cc(S(=O)(=O)N(C)C)ccc1N1CCCC1	none (no result: aSyn UTR inh)
O=C(/C=C/NNC(=O)c1ccccc1)c1ccc([N+](=O)[O-])cc1	MITF TRPM1 inh 64
COc1ccccc1CN(C)CC(=O)Nc1cccc(S(=O)(=O)N2CCCC2)c1	none (no result: aSyn UTR inh)
COCCCNc1nnc(Cc2ccc(Cl)cc2)c(=O)[nH]1	aSyn UTR inh 66.5
CN(C)c1ccc(P(=O)(OCc2ccccc2)C(O)c2ccccc2F)cc1 (configuration not stated)	none
O=C1c2ccccc2C(=O)C1c1nccc2ccccc12	aSyn UTR inh 98.9 (no result: PAX8 reporter)
COc1ccc(/C=C2\COc3ccccc3C2=O)c(OC)c1	none
Cc1ccc2c(c1)c1c3n2CCN(C(=O)CN2CCN(C)CC2)C3CCC1 (configuration not stated)	none
O=c1c2c(nc3c(-c4cccc(Br)c4)c[nH]n13)CCCC2	aSyn UTR inh 68.7, LMP1 NFkB inh inconclusive
CCCCCC(C)NC(=S)NC(=O)c1cc(S(=O)(=O)N2CCOCC2)ccc1C (configuration not stated)	aSyn UTR inh 66.2
